Where “and” joins values, the source holds several entries; their conditions need not be identical. Identical values can stand only once. Records with an inconclusive call do not appear. Calls of active or inactive are those of the source. Unless noted, the call rests on the fitted dose curve; in most records, active means well fitted curve in the direction sought with a large enough effect in the repeat runs; inconclusive means weak or mixed curves; inactive means no such curve, though single readings can be large; an effect the other way counts as inactive or inconclusive.
What was measured:
[1] = qHTS assay to test for compound auto fluorescence at 535 nm (green) in HEK293 cells (AID 720680)
[2] = qHTS assay to test for compound auto fluorescence at 460 nm (blue) in HEK293 cell free culture (AID 720681)
Procedure, shortened: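 Test compounds were pinned into cell-free culture medium (DMEM with 10% FBS) and fluorescence was read directly at Ex/Em 405/460 nm. Signals were expressed as fluorescence equivalents of triamterene, with DMSO vehicle as control.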

[3] = qHTS assay to test for compound auto fluorescence at 535 nm (green) in HEK293 cell free culture (AID 720682)
Procedure, shortened: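 Measurement is a direct plate read of green fluorescence (485 nm in, 535 nm out) after compound addition to serum-supplemented DMEM lacking cells, with fluorescein used to express intensities.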

[4] = qHTS assay to test for compound auto fluorescence at 590 nm (red) in HEK293 cell free culture (AID 720683)
Procedure, shortened: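 Tox21 10K library compounds were pinned into cell-free DMEM with 10% FBS and fluorescence was read at excitation 540 nm. Activity is expressed as Rose Bengal sodium equivalency.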

[5] = qHTS assay to test for compound auto fluorescence at 590 nm (red) in HepG2 cell free culture (AID 720684)
Procedure, shortened: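 Readout: intrinsic compound fluorescence at 590 nm emission after 540 nm excitation, scaled to Rose Bengal sodium. Matrix was cell-free MEM with 10% FBS; DMSO vehicle wells served as control.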

[6] = qHTS assay to test for compound auto fluorescence at 460 nm (blue) in HepG2 cell free culture (AID 720685)
Procedure, shortened: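 Cell-free plates of MEM plus 10% FBS received 23 nL compound or DMSO vehicle; blue-channel (405/460 nm) intensity scored against triamterene as reference fluorophore.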

[7] = qHTS assay to test for compound auto fluorescence at 535 nm (green) in HepG2 cell free culture (AID 720686)
[8] = qHTS assay to test for compound auto fluorescence at 460 nm (blue) in HepG2 cells (AID 720687)
Procedure, shortened: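 Cells (2,000/well in MEM with 10% FBS) attached overnight at 37 C, then were exposed to compound or DMSO for 1 hr at 37 C, 5% CO2. Fluorescence read at Ex/Em 405/460 nm, expressed as triamterene-equivalent signal.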

[9] = qHTS assay to identify small molecule antagonists of the glucocorticoid receptor (GR) signaling pathway - cell viability counter screen (AID 720693); further: nearly all actives have a fitted effect of over 55% in size
[10] = qHTS assay for identifying genotoxic compounds that show differential cytotoxicity against isogenic chicken DT40 cell lines with known DNA damage response pathways - wild type cell line (AID 743012); further: nearly all actives have a fitted effect of over 60% in size; further: potency means the concentration at half of the fitted maximal effect
Procedure, shortened: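 Endpoint: CellTiter-Glo luminescence, 30 min RT. Cells: wild type DT40, 300/well. Exposure: compounds in DMSO, 40 h, 37 C/5% CO2, after ~0.5 h pre-incubation.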

[11] = qHTS assay for identifying genotoxic compounds that show differential cytotoxicity against isogenic chicken DT40 cell lines with known DNA damage response pathways - Rad54/Ku70 mutant cell line (AID 743015); further: nearly all actives have a fitted effect of over 60% in size; further: potency means the concentration at half of the fitted maximal effect
[12] = qHTS assay to identify small molecule antagonists of the androgen receptor (AR) signaling pathway - cell viability counter screen (AID 743033; further: nearly all actives have a fitted effect of over 45% in size; further: potency means the concentration at half of the fitted maximal effect)
[13] = qHTS assay to identify small molecule antagonists of the androgen receptor (AR) signaling pathway using the MDA cell line - cell viability counter screen (AID 743041; further: nearly all actives have a fitted effect of over 45% in size)
Procedure, shortened: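 qHTS viability read-out; MDA-kb2 AR-luc; R1881-stimulated; 16 h exposure at 37C, 0% CO2; CellTiter-Fluor, 30 min; fluorescence intensity.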

[14] = qHTS assay for identifying genotoxic compounds that show differential cytotoxicity against isogenic chicken DT40 cell lines with known DNA damage response pathways - Rev3 mutant cell line (AID 743014); further: nearly all actives have a fitted effect of over 55% in size; further: potency means the concentration at half of the fitted maximal effect
[15] = target: Androgen receptor (Homo sapiens) (UniProt P10275); test: qHTS assay to identify small molecule agonists of the androgen receptor (AR) signaling pathway using the MDA cell line (AID 743040; further: nearly all actives have a fitted effect of over 20% in size)
Chain of Androgen receptor (Homo sapiens) (P10275 whole entry, looked up): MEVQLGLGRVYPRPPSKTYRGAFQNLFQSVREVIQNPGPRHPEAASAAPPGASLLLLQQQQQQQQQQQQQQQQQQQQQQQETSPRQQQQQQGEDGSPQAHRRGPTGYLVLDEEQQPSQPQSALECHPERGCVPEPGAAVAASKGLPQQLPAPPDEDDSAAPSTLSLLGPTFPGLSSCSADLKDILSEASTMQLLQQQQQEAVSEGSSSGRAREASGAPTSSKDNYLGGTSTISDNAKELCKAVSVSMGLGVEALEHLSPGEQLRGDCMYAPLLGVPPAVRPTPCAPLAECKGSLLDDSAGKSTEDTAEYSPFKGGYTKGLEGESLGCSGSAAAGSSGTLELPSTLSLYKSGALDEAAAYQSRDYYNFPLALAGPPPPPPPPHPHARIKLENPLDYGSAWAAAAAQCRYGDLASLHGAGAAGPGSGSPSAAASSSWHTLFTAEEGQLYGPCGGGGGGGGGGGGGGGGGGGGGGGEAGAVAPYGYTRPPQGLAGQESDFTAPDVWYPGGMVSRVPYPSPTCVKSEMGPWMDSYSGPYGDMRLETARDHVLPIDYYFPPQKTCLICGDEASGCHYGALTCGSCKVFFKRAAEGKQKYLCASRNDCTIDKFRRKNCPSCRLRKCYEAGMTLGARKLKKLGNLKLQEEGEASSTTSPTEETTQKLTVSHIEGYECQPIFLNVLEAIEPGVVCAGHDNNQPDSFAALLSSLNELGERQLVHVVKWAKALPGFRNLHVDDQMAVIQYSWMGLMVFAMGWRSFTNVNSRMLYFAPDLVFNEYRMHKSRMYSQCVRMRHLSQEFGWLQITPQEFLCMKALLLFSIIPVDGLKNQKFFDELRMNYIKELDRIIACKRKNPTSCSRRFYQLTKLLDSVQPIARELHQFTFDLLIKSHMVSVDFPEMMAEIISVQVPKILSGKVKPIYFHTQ
Procedure, shortened: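 Agonist activity is measured as luciferase luminescence in human MDA-kb2 cells whose MMTV reporter responds to both AR and GR. Compounds in DMSO incubate 16 h at 37C, 0% CO2, and ONE-Glo is read after 30 min.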

[16] = target: Androgen receptor (Homo sapiens) (UniProt P10275); test: qHTS assay to identify small molecule antagonists of the androgen receptor (AR) signaling pathway (AID 743035; active means well fitted inhibition curve with a large enough effect in the signal ratio in the repeat runs, not every such curve was filed as active; the % refers to the signal ratio; further: potency means the concentration at half of the fitted maximal effect)
Procedure, shortened: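 R1881 agonist challenge of a HEK293 UAS-beta-lactamase AR reporter line in the presence of compound (16 h, 37C); signal taken as FRET fluorescence after 2 h with LiveBLAzer B/G substrate at room temperature.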

[17] = target: Androgen receptor (Homo sapiens) (UniProt P10275); test: qHTS assay to identify small molecule agonists of the androgen receptor (AR) signaling pathway (AID 743036; active means well fitted activation curve with a large enough effect in the signal ratio in the repeat runs, with a control signal flat, not every such curve was filed as active; the % refers to the signal ratio)
Procedure, shortened: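 Beta-lactamase under UAS control, stably integrated in HEK293 GripTite cells, reports receptor activation. After 16 h compound treatment, cells received FRET substrate for 2 h at room temperature before fluorescence reading.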

[18] = target: Androgen receptor (Homo sapiens) (UniProt P10275); test: qHTS assay to identify small molecule antagonists of the androgen receptor (AR) signaling pathway using the MDA cell line (AID 743042; further: potency means the concentration at half of the fitted maximal effect; nearly all actives have a fitted effect of over 55% in size)
Procedure, shortened: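 MDA-kb2 cells (human breast carcinoma, stably carrying an MMTV-luciferase reporter responsive to AR and GR) were plated at 3,000 cells/well and preincubated 5 hr at 37C, then given compound plus R1881 agonist for 16 h. ONE-Glo luminescence was read.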

Measured: Potency

C=CC1=C(C(=O)O)N2C(=O)[C@@H](NC(=O)/C(=N/OCC(=O)O)c3csc(N)n3)[C@H]2SC1 (stereo in doubt)
not listed: [14] | [15] | [16] | [17] | [18]
inactive: all other assays above

NCc1cccc(C2CCN(C(=O)c3ccc(C#Cc4ccccc4F)o3)CC2)c1
active: [10] 17.2 µM | [14] 30.6 µM | [11] 17.2 µM | [12] 21.9 µM
not listed: [9] | [13] | [16] | [17] | [18]
inactive: all other assays above

CCOC(=O)Cc1ccc(-c2ccccc2)cc1
not listed: [10] | [15] | [16] | [17] | [18]
inactive: all other assays above

C=C(Nc1ccc(OCC)cc1)Nc1ccc(OCC)cc1
active: [10] 29.8 µM and 23.7 µM | [11] 23.7 µM
not listed: [14] | [15] | [16] | [17] | [18]
inactive: all other assays above

O=C1CCC/C=C\CCCCCCCCCC1
not listed: [11] | [12] | [14] | [15] | [16] | [17] | [18]
inactive: all other assays above

CN[C@H]1CC[C@@H](c2ccc(Cl)c(Cl)c2)c2ccc(S(N)(=O)=O)cc21
active: [10] 13.7 µM | [14] 13.7 µM | [11] 13.7 µM | [12] 54.9 µM | [16] 43.6 µM | [18] 68.6 µM
not listed: [9] | [13]
inactive: all other assays above

CCCCCCCCCC[N+](C)(CCCCCCCCCC)CCC[Si](OC)(OC)OC
inactive: [1] | [2] | [3] | [4] | [5] | [6] | [7] | [8]
active: [10] 5.45 µM | [14] 7.7 µM | [11] 7.7 µM | [12] 43.6 µM

N[C@H](C(=O)O)[C@@H]1CC(Cl)=NO1
active: [14] 2.66 µM | [11] 2.98 µM
inactive: [1] | [2] | [3] | [4] | [5] | [6] | [7] | [8] | [13]
